Cycloheximide cs – counter-screen hit for Shiga toxin inhibitors, cycloheximide; 12% of 300,000 active; cell reporter, cycloheximide protein synthesis inhibition counterscreen; max response, %; in the data active means max response mostly above about 13%, no sharp cut-off; inactive means mostly below about 14%; further: read at 38.3 µM for the half of the compounds with a filed dose; 0% is about no effect
Pf growth 48h – P. falciparum growth inhibition at 48 hours (one generation). P. falciparum luciferase growth in erythrocytes, 48 h. Potency, µM (top dose mostly 28.7 µM), without a hit: at the top dose activity change, negative = inhibition, usual class: inhibitors. 5.9% of 310,000 active; further: potency means the concentration at half of the fitted maximal effect; on the % scale 0 is the no-effect control and ±100 the full control effect
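First compound was added to culture medium, then infected red cells at 0.1% parasitemia and 2% hematocrit (final). After incubation at 37 C under 5% CO2, luciferase detection reagent was dispensed and light output recorded.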
Shiga inhibitor – blocks Shiga toxin action in Vero cells; 9.2% of 290,000 active; inhibition, % at 38.7 µM; AID 2315; Vero cells, Shiga toxin protein synthesis inhibition reporter; in the data active means inhibition mostly above about 28%, no sharp cut-off; inactive means mostly below about 43%; further: 0% is about no effect
MARV entry inh – Marburg virus entry inhibition. Marburg virus pseudotyped entry inhibition, cell reporter. Potency, µM (series often up to 37.8 µM), for inactives: at the highest dose activity change, negative = inhibition, hits mostly inhibitors. 1.8% of 300,000 active; calls by dose curve; tested in HEK293 cells; further: potency means the concentration at half of the fitted maximal effect; on the % scale 0 is the no-effect control and ±100 the full control effect
Pf growth 96h – inhibits malaria parasite growth, 96 h | P. falciparum luciferase reporter growth, 96 h | Potency, µM (top dose mostly 28.7 µM), for the others: top-dose activity change, negative = inhibition, most hits filed as inhibitors | 6.9% of 320,000 active | AID 504834; further: potency means the concentration at half of the fitted maximal effect; on the % scale 0 is the no-effect control and ±100 the full control effect
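Luminescence readout: decreased luciferase signal marks inhibited growth of reporter-expressing P. falciparum in infected red cells (2% hematocrit, 0.05% parasitemia final), exposed to compound two generations (96 h, 37 C, 5% CO2).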
Lassa entry inh – blocks Lassa virus binding to or entry into cells | Lassa virus pseudotype entry inhibition, cell reporter | Potency, µM (top dose mostly 37.9 µM), without a hit: top-dose activity change, negative = inhibition, hits mostly inhibitors | 1.2% of 300,000 active | AID 540256; calls by dose curve; tested in HEK293 cells; further: potency means the concentration at half of the fitted maximal effect; on the % scale 0 is the no-effect control and ±100 the full control effect; nearly all actives have a fitted effect of over 50% in size
* = called active by the depositor; ? = inconclusive; nt = not tested or not shown; + = active, no number; [ ] = remark or other dose. Only some compounds are listed: those with a hit (about 19% of all), similar ones and a draw of the others. Unless noted, the call rests on the fitted dose curve; in most records, active means well fitted inhibition curve with a large enough effect; inconclusive means small, poorly fitted or top-dose-only effect, or another doubt; inactive means no such curve, though single readings can be large or run the other way.

SMILES	Cycloheximide cs	Pf growth 48h	Shiga inhibitor	MARV entry inh	Pf growth 96h	Lassa entry inh
c1ccc(-c2csc(Nc3ncccn3)n2)cc1	42.4	301.9%	54.5*	?	?	-22.3%
Cc1sc2nc[nH]c(=O)c2c1-c1ccc(F)cc1	-2.2	0.9%	-1.5	nt	?	nt
Cc1cccc(NC(=O)c2cnn(-c3ccccc3)c2-n2cccc2)c1C	nt	nt	nt	-20.9%[46.1 µM]	nt	-26.7%[46.1 µM]
COc1cccc(/C=N/NC(=O)c2cccc(N3CCCC3=O)c2)c1	32.5*	65.2%	106.7*	?	?	2.4%[46.1 µM]
COc1ccc(NC(=O)c2nc3ccccc3s2)cc1	90.8*	0.0%	24.7*	?	274.0%	?
C(=C\c1ccco1)/c1ccc2ccccc2n1	38.0*	346.3%	52.0*	2.82µM*	38.2%	?
NC(=O)[C@H]1CC2(CC(c3cccc(NC(=O)COc4ccc(Cl)cc4)c3)=NO2)CN1C(=O)CC(c1ccccc1)c1ccccc1 (some centres undefined)	0.9	?	3.0	nt	?	nt
C/C(=N\NC(=O)CSc1nc2ccccc2o1)c1ccc(O)cc1	44.7*	37.1%	113.8*	20.2%[46.1 µM]	247.8%	?
C[C@H](NC(=O)[C@@H]1Cc2ccccc2CN1)C(=O)NC1CCCC1	-0.6	16.0%	-3.2	nt	21.9%	nt
COC(=O)CN(c1ccc(C(C)C)cc1)S(=O)(=O)c1c(C)[nH]c(=O)[nH]c1=O	-3.6	nt	-21.8	nt	9.28µM*	nt
CCOc1ccccc1CN1CCNC(=O)C1CC(=O)NCCCn1cccn1 (centres undefined)	-0.9	-10.1%	-4.8	nt	11.7µM*	nt
Cc1cc(Nc2c(C)n(C)n(-c3ccccc3)c2=O)n2c(nc3cc(F)c(F)cc32)c1C#N	-5.0	4.0%	-1.3	nt	1.1%	nt
Cc1cc(NCCCOC(C)C)n2c(nc3ccccc32)c1C#N	1.4	5.22µM*	nt	nt	-5.6%	nt
COc1ccc(NC(=O)c2ccc(COCC(F)(F)C(F)F)cc2)cc1	52.8*	20.0%	+	-8.4%	?	-16.4%
CCOC(=O)C1=C(C)N=C2SCCC(=O)N2C1c1ccc(C(=O)OC)cc1 (centres undefined)	-3.4	nt	-3.2	-12.1%	nt	?
O=C(NCCn1cc(SCc2ccc(F)cc2)c2ccccc21)c1c(F)cccc1F	14.1*	?	25.2	?	?	-4.7%[46.1 µM]
CC(=O)c1c(C)[nH]c(C(=O)NCCN2CCC(C)CC2)c1C	0.5	-4.6%	4.6	-9.5%	11.7µM*	1.1%
COc1ccc(C(=O)CCN2CCCC(C)C2)cc1 (centres undefined)	2.5	-18.9%	9.4	-1.0%	243.4%	-13.7%
COC(=O)c1cc(OC)c(OC)cc1NC(=O)CCc1ccc(C)o1	-1.6	10.4µM*	-9.8	-7.9%[46.1 µM]	17.0%	-6.1%
CCN=C1SC(CC(=O)NC(C)C)C(=O)N1CC (centres undefined)	-5.8	6.9%	-3.4	3.5%[46.1 µM]	nt	-13.8%
O=C(CCCN1CC=C(N2C(=O)N=C3C=CC=CC32)CC1)c1ccc(F)cc1 (centres undefined)	nt	nt	nt	-2.4%	nt	nt
O=C(NCc1ccccn1)C1CC(c2ccccc2O)=NO1 (centres undefined)	-2.8	10.0%	-4.9	-2.0%[46.1 µM]	43.1%[5.75 µM]	?
C(=C1c2ccccc2-c2ccccc21)c1ccccn1	nt	nt	nt	?	nt	-25.5%
CC(Oc1cccc(Cl)c1)C(=O)Nc1cc(=O)n(C)c(=O)n1C (centres undefined)	-1.0	-24.2%	-13.7	-14.1%	nt	6.0%
CCOc1ccc(N(CC(=O)NCc2ccc(OC)cc2)S(C)(=O)=O)cc1	33.6*	59.2%	55.6*	nt	181.8%	nt
SMILES	Cycloheximide cs	Pf growth 48h	Shiga inhibitor	MARV entry inh	Pf growth 96h	Lassa entry inh
CCC(=O)NC(=S)Nc1ccc(-c2nc3ccc(C)cc3s2)cc1	39.9*	122.7%	91.5*	?	11.7µM*	?
COC1=C(OC)C(=O)c2ccccc2C1=O	nt	nt	nt	?	nt	20.6µM*
COc1ccc(NC(=O)c2cc3c(=O)n(Cc4cccs4)ccc3nc2C)c(OC)c1	nt	nt	nt	nt	nt	-16.6%[46.1 µM]
Oc1ccc(O)c(Cc2nc3ccccc3s2)c1	32.4*	?	43.4*	?	-3.5%	?
O=C(CS(=O)(=O)c1ccccc1)c1cc2cc(F)ccc2oc1=O	50.5*	3.7%	44.7*	nt	-2.6%	nt
Cc1ccccc1NC(=O)CSc1nc2ccccc2o1	23.2*	181.0%	63.1*	10.7%	nt	6.8%
CCn1c(NC(=O)c2ccc(C)cc2)c2ccccc2nc1=O	-1.6	-21.6%	-4.3	?	-2.9%	-15.6%
COc1ccc(C(=O)C23CC4CC(C2)CC(C(=O)c2ccc(OC)cc2)(C4)C3)cc1	-1.5	-9.9%	6.5	nt	?	nt
O=C(N/N=C/c1ccc([N+](=O)[O-])s1)c1ccccc1	20.1*	?	40.3	?	-3.0%	?
CCn1c(-c2cccnc2Cl)nc2cc(Cl)c(Cl)cc21	40.1*	-0.8%	78.4*	-23.2%	21.9%	-1.1%
CCCCC(=O)Nc1ccnc(-c2cccnc2)n1	-1.2	14.3%	-5.2	-8.4%	69.7%	-0.1%
O/N=C/c1ccc(OCc2ccccc2)c(Cl)c1	37.1*	258.8%	75.5*	?	9.4%	?
CC(C)(C)C(=O)Nc1nnc2n1CCS2	nt	nt	nt	nt	nt	17.4%[46.1 µM]
O=c1c2ccccc2nc(/C=C\c2ccccc2[N+](=O)[O-])n1-c1ccccc1O	8.6	6.57µM*	8.0	?	?	7.94µM*
O=C(CN(C(=O)Cn1nnc(-c2cccs2)n1)c1ccc2c(c1)OCCO2)NCC1CCCO1 (centres undefined)	-2.0	5.6%	-6.3	2.5%[46.1 µM]	?	12.5%
CCOC(=O)c1cc(NC(=O)Nc2nc3ccccc3s2)c(C)nc1C	-0.5	16.7%	-10.9	?	42.6%	-13.9%
CCN(CC)CCNC(=O)COc1ccc(OC)cc1	-2.4	?	4.6	-7.8%[46.1 µM]	2.7%	2.7%[46.1 µM]
COc1ccc(CCn2c(C)cc(C(=O)CSc3nc(N)cc(=O)[nH]3)c2C)cc1	-1.5	?	-16.3	?	9.28µM*	?
CC(C)CCc1noc(CN2CCC(CCN3CCCC3=O)CC2)n1	15.0	17.9%	30.3	3.0%[46.1 µM]	13.1µM*	-8.7%
CCCCc1nc(NCCNC(=O)c2ccccc2)c(C#N)c2c1CSC(C)(C)C2	-6.1	nt	-8.9	?	2.33µM*	?
COc1ccc(S(N)(=O)=O)cc1C(=O)N(C)CC(=O)Nc1ccc(N2CCOCC2)cc1	14.1	23.5%	1.9	9.9%	66.2%	-3.3%
COc1ccc(N(CC(=O)NCc2ccc3c(c2)OCO3)C(=O)c2csnn2)cc1	9.4	?	34.8	?	?	2.5%
COc1cccc(OCCn2cc(C(=O)c3ccco3)c3ccccc32)c1	17.8	1.85µM*	43.2	?	-0.2%	?
ONC(=Nc1ccc(Cl)cc1)c1ccccc1	17.8*	53.5%	6.6	1.6%	55.4%	1.4%
CN1CCC(OC(=O)c2ccco2)CC1	9.6	30.5%	-14.1	-6.7%	2.9%	7.6%
CCC(C)NC(=O)CSc1nc2ccccc2c(=O)n1Cc1ccc(OC)cc1 (centres undefined)	2.7	nt	11.6	14.1%	1.65µM*	1.2%
Cc1ccc(C(=O)CCC(=O)Nc2cccc(C(F)(F)F)c2)cc1C	nt	nt	nt	0.4%	nt	-15.1%
CCOC(=O)c1cn2nc(Oc3cccc(F)c3)ccc2n1	31.3*	28.8%	48.6	?	26.9%	20.2%[46.1 µM]
